# Bioassay records deposited in PubChem by National Center for Advancing Translational Sciences (NCATS).
# Rows were chosen to be rich in hits. Some 6.9% of all compounds tested hit in one or more screens of this group.
# Giardia kill: kills Giardia lamblia; Giardia lamblia trophozoite viability; activity change, % at 7.66 µM, hits read low; 340,000 compounds, 0.15% hits; in the data active = activity change below about -80%; inconclusive = between about -30% and that limit;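 also: parasites exposed to compound for two days anaerobically before the ATP read; % is scaled to controls: 0 for no effect and ±100 for the full control effect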
#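 Trophozoites 100 cells/well + cpd; 48 hrs, 37 deg C, anaerobic. ATPLite 1-Step added, 15-30 min RT, luminescence read (ATP-based viability).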
# Vif-APOBEC3F blk: blocks the Vif interaction with APOBEC3F | 390,000 compounds, 0.2% hits | Potency, µM (doses to about 46.1 µM), for inactives: at the highest dose activity, negative = active | HeLa A3F-eYFP + Vif (tagged APOBEC3F with the HIV-1 protein that degrades it), YFP fluorescence increase; also: potency is read from the fitted curve at half-maximal effect; % of control where 0% means no effect; nearly all actives have a fitted effect of over 65% in size
#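 HeLa cells stably expressing Vif plus C-terminally eYFP-tagged A3F were seeded, incubated overnight at 37 deg C, dosed with compound, incubated overnight again at 37 deg C. Yellow fluorescence (Ex 488/Em 500-530) reported blocked Vif-mediated A3F-eYFP degradation.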
# Vif-APOBEC3G blk: Vif-A3G binding inhibition. Q9HC16. HeLa A3G-eYFP + Vif (tagged APOBEC3G with the HIV-1 protein that degrades it), YFP fluorescence, overnight. Potency, µM (titrated, usually from 46.1 µM), for inactives: top-dose activity, negative = active, actives largely listed as inhibitors. 410,000 compounds, 0.076% hits; also: potency is read from the fitted curve at half-maximal effect; % is scaled to controls: 0 for no effect and ±100 for the full control effect; nearly all actives have a fitted effect of over 60% in size
# Target sequence (Q9HC16 whole entry, looked up): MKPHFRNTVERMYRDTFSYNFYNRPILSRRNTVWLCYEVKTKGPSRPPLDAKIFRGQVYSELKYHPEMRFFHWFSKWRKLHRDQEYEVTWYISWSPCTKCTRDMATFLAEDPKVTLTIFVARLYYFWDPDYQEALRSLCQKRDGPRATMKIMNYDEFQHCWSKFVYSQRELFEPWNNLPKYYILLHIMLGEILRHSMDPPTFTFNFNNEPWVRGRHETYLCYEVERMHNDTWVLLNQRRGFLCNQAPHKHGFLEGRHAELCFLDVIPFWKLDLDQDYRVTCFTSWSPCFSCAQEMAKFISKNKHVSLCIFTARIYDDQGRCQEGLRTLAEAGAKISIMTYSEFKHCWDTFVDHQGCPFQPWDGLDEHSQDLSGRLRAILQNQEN
#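 Read-out is eYFP fluorescence (Ex 488/Em 500-530) from Vif-expressing HeLa A3G-eYFP cells; more signal means A3G escaped Vif-mediated degradation. Cells plated overnight, compound pinned in, incubated overnight at 37 deg C.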
# MCF10A rerep: induces DNA re-replication in MCF 10a normal breast cells; MCF 10A DNA re-replication, Hoechst nuclear intensity, 48 h; 350,000 compounds, 2.9% hits; Potency, µM (series often up to 46.1 µM), for inactives: at the highest dose activity, positive = re-replication, hits mostly activators; also: potency is read from the fitted curve at half-maximal effect; % of control where 0% means no effect; nearly all actives have a fitted effect of over 50% in size
# IL-1B inflam inh: inhibitors of inflammasome signaling (IL-1 beta secretion); activity change, % at 57.5 µM; 360,000 compounds, 4.7% hits; THP-1 LPS/ATP IL-1B secretion, AlphaLISA, 16 h; stronger effect = lower value; in the data active = activity change below about -50%; inconclusive = mostly about -30% to -49%; also: % is scaled to controls: 0 for no effect and ±100 for the full control effect
#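 Secreted IL-1B measured by AlphaLISA bead assay after 16 h compound exposure of THP-1 cells; compounds (final up to 57.5 uM) added 1 h before LPS (250 ng/mL) and ATP (1.25 mM) stimulation; lower signal means less secretion.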
# SW480 rerep: inducers of DNA re-replication in SW480 colon cancer cells. SW480 DNA re-replication, Hoechst DNA content imaging, 48 h. Potency, µM (series often up to 46.1 µM), without a hit: at the highest dose re-replication activation, most hits filed as activators. 340,000 compounds, 1.8% hits; also: potency is read from the fitted curve at half-maximal effect; % of control where 0% means no effect; nearly all actives have a fitted effect of over 55% in size
#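 Cells (250 per well) received 23 nL compound or DMSO by pin tool and were kept 48 hr at 37 C, 5% CO2. Nuclei were then stained with Hoechst for 40 min and scanned for DNA content.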
# Numbers without * were called inactive; ? = inconclusive; / = no result shown; [ ] = another dose, or the depositor's remark. Unless noted, calls follow the shape of the dose curve; as a rule, active = well fitted curve in the direction sought with a large enough effect; inconclusive = small, poorly fitted or top-dose-only effect, or another doubt; inactive = no such curve, though single readings can be large; an effect the other way counts as inactive or inconclusive.
SMILES,Giardia kill,Vif-APOBEC3F blk,Vif-APOBEC3G blk,MCF10A rerep,IL-1B inflam inh,SW480 rerep
COc1cc(OC)c(/C=C/c2nc3ccccc3o2)c(OC)c1,/,/,-6%,/,/,/
COc1ccc(C2(C)NC(=O)N(CC(=O)Nc3ccc4c(c3)CCC4)C2=O)cc1OC (configuration not stated),-6,1%,-1%,2%,-21,-11%
CC(C)c1c(C(=O)N/N=C/c2ccc3c(c2)OCO3)nnn1-c1nonc1N,-5,-2%,-9%,0%,-10,-1%
CCCCN(CCCC)c1nc2ccccc2nc1C(C#N)C(=O)NCCCOC (configuration not stated),20,?,-7%,-2%,-1,-1%
O=C(c1cccs1)N(c1cccc(Cl)c1)C1C=CS(=O)(=O)C1 (configuration not stated),-9,4%,2%,6%,-9,8%
Cc1ccc(C)c(OCCn2c(-c3ccc(Cl)cc3)nc3ccccc3c2=O)c1C,/,-5%,2%,/,/,/
COc1ccc(-n2c(NC(=O)c3ccco3)c(C#N)c3nc4ccccc4nc32)cc1,11,-7%,-21%,8.2µM*,4,18µM*
CCOc1ccc(-c2nnc(SCC(=O)Nc3cccc(C#N)c3)o2)cc1,/,-15%,7%,/,/,/
Cc1ccc(N2CC(C(=O)Nc3nnc(C)s3)CC2=O)cc1 (configuration not stated),10,0%,-1%,?,33,-3%
CN(/N=C\c1ccc(O)c(O)c1)c1nc(-c2ccccc2)cc(-c2ccccc2)n1,-20,0%,-3%,?,-61*,18µM*
Cc1ccc(SCCc2cc[n+](CC(=O)c3ccccc3)cc2)cc1,-9,7%,1%,-1%,-151*,-3%
Cc1nn(Cc2ccccc2)c(C)c1NC(=O)Cn1nc([N+](=O)[O-])c(Cl)c1C,5,-2%,1%,1%,9,-3%
Cc1ccccc1NS(=O)(=O)c1ccc(N2CCCC2=O)cc1,-8,-5%,?,12µM*,29,3.7µM*
COCCCNC(=O)NC(CCC(C)C)c1c(-n2cccc2)sc2c1CCN(C)C2 (configuration not stated),/,-10%,-3%,/,/,/
Cc1ccc(C(=O)NCC(=O)N2CCC(Cc3ccccc3)CC2)cc1,-14,4%,4%,23%,-69*,20%
Cc1ccc(NC(=O)CN(C)C(=O)COC(=O)/C=C/c2cccs2)cc1,10,5%,5%,0%,-97*,-71%
CCOC(=O)Cc1c(C)nc2c(-c3ccccc3)cnn2c1C,-13,0%,-4%,1.3µM*,0,?
O=C(c1cc(S(=O)(=O)N2CCCC2)c[nH]1)N1CCN(c2cccc(Cl)c2)CC1,/,-10%,2%,/,/,/
COc1ccccc1N=c1scc(-c2ccc(S(=O)(=O)N3CCCC3)cc2)n1C,/,2%,4%,/,/,/
N#CNC(=Nc1ccc(Cl)cc1)Oc1ccccc1,-12,-4%,-3%,-10%,-55*,12%
COCCOC(=O)c1c(-c2ccccc2)c(-c2ccccc2)nn(C)c1=O,/,1%,0%,/,/,/
N#Cc1ccc(COc2cccnc2[N+](=O)[O-])cc1,-24,14%,3%,4%,-8,-7%
CCCOc1ccc(C(=O)Nc2cc(S(=O)(=O)N3CCOCC3)ccc2N2CCOCC2)cc1,8,7%,-2%,?,-53*,-5%
O=C(O)COc1ccccc1/C=N/NC(=O)c1cc(-c2ccc(Cl)cc2)nc2ccccc12,-3,7%,0%,-6%,0,0%
O=C(c1cc(-c2cccc(O)c2)on1)N1CCN(C(c2ccccc2)c2ccccc2)CC1,13,?,-30%,6.5µM*,-53*,18%
SMILES,Giardia kill,Vif-APOBEC3F blk,Vif-APOBEC3G blk,MCF10A rerep,IL-1B inflam inh,SW480 rerep
CCCN1C(=O)/C(=C\c2ccncc2)SC1=Nc1ccccc1,4,1%,-9%,?,-98*,-9%
CCOC(=O)C1CCCN(C(=O)Cn2ncc3c([nH]c4ccccc43)c2=O)C1 (configuration not stated),16,1%,-1%,?,-84*,3%
COc1ccc2cc(C(=O)NCc3ccco3)c(=O)oc2c1,-10,-10%,2%,11%,-5,-5%
COc1ccc2nc(SCC(=O)NC(C)(C)C)[nH]c2c1,3,-3%,0%,8.2µM*,17,?
COc1ccc(N(C(C)C(=O)N/N=C/c2ccc(OCC(C)C)cc2)S(C)(=O)=O)cc1 (configuration not stated),-1,1%,-3%,19%,0,4.1µM*
COc1ccccc1NC(=S)N/N=C/c1ccc(O)cc1,-2,-2%,-5%,17%,-101*,1%
COc1ccc(-c2cc(C(=O)Nc3c(C)nn(Cc4ccccc4Cl)c3C)no2)cc1,11,-5%,-11%,10µM*,-11,8%
CCc1ccc(Oc2c(C(F)(F)F)oc3c(CN4CCN(C)CC4)c(O)ccc3c2=O)cc1,/,-7%,1%,/,/,/
CC(C)NC(=S)N/N=C/c1cccs1,13,4%,6%,3%,-1,6%
COc1ccc(CN2C(=O)N(c3ccc(C)cc3)C(=O)C2CC(=O)Nc2ccccc2)cc1OC (configuration not stated),/,0%,0%,/,/,/
COc1ccc(Br)cc1CN(C)C(=O)c1ccccc1OCc1c(C)noc1C,3,-7%,-1%,8%,-65*,-11%
COc1ccc(CCC(=O)NC2CC(=O)N(c3ccc(C)c(C)c3)C2)cc1 (configuration not stated),/,-6%,-3%,/,/,/
CC1(C(=O)OCC(=O)Nc2ccc3ccccc3c2)CC1(Cl)Cl (configuration not stated),3,7%,0%,16%,-97*,0%
O=C(COC(=O)CNC(=O)c1ccccc1Cl)Nc1cc(C(F)(F)F)ccc1Cl,77,-7%,1%,15µM*,/,4%
COc1ccc(NC(=O)CSc2nc3ccc(Nc4nc(N5CCOCC5)nc(N5CCOCC5)n4)cc3s2)cc1,-13,-3%,-10%,2.1µM*,-10,13%
Cc1ccc(Nc2nc(N)c([N+](=O)[O-])c(N3CCCC(C)C3)n2)cc1C (configuration not stated),-9,3%,1%,0%,-98*,-4%
CCCCOc1ccc(-c2cn3ccccc3n2)cc1[N+](=O)[O-],-16,-5%,2%,12µM*,-11,26%
CC(C)c1ccc(NC(=O)C2CCCN(S(=O)(=O)c3cccc4cccnc34)C2)cc1 (configuration not stated),/,6%,0%,/,/,/
CCCCN(CC)CCCNC(=O)c1cc2c(=O)n(C)c3ccccc3c2n1C,-4,-2%,3%,?,-73*,11%
